TDP1 cell noCPT – qHTS for Inhibitors of human tyrosyl-DNA phosphodiesterase 1 (TDP1): qHTS in cells in absence of CPT. DT40 Tdp1-/- hTDP1 cells, no CPT, ATP luminescence, 48 h. Potency, µM (titrated, usually from 46.2 µM), without a hit: at the highest dose activity change, negative = growth inhibition, most hits filed as inhibitors. 420,000 tested, 15% active. AID 686978, 2013; also: nearly all actives have a fitted effect of over 55% in size
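Compound effects on proliferation are scored in DT40 Tdp1-/-;hTDP1 cells in the absence of CPT. ATP levels (CellTiter-Glo luminescence) are recorded after a ≥48 hr, 37 °C incubation.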
DT40 TDP1 CPT – qHTS for Inhibitors of human tyrosyl-DNA phosphodiesterase 1 (TDP1): qHTS in cells in presence of CPT; chicken DT40 Tdp1-/-;hTDP1 cells + 20 nM CPT, ATP luminescence, 48 h; Potency, µM (series often up to 46.2 µM), inactives show top-dose activity change, negative = growth inhibition, actives largely listed as inhibitors; 420,000 tested, 12% active; also: nearly all actives have a fitted effect of over 55% in size
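Chicken DT40 Tdp1-/- cells complemented with human TDP1, 400 cells/well, exposed to compounds plus 20 nM camptothecin for at least 48 h at 37 C; viability read as ATP content by CellTiter-Glo luminescence.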
TDP1 block – qHTS Assay for Inhibitors of Tyrosyl-DNA Phosphodiesterase (TDP1); Tyrosyl-DNA phosphodiesterase 1 (Homo sapiens), Q9NUW8; recombinant TDP1, AlphaScreen DNA substrate cleavage; Potency, µM (top dose mostly 130 µM), for the others: at the top dose activity change, negative = inhibition, most hits filed as inhibitors; 350,000 tested, 0.28% active; AID 485290, 2010; also: nearly all actives have a fitted effect of over 40% in size
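Here, a 5' biotin and 3' phosphotyrosine-FITC DNA oligonucleotide reports Tdp1 activity: intact substrate bridges AlphaScreen beads, while cleavage leaves a 3' phosphate and drops signal. All incubations at room temperature.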
VDR inh – Inhibitors of the vitamin D receptor (VDR): qHTS; VDR-SRC2-3 peptide fluorescence polarization, 2 h; Potency, µM, inactives show max response, negative = inhibition, most hits filed as inhibitors; 400,000 tested, 0.93% active
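Reagent solutions, kept cold and dark, are dispensed first; compounds are then pinned in at 23 nl, plates briefly spun, and incubated 2 h at ambient temperature. Inhibition of VDR–SRC2-3 peptide binding is read by fluorescence polarization.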
GCN5L2 inh – qHTS Assay for Inhibitors of GCN5L2; 390,000 tested, 0.21% active; Potency, µM (titrated, usually from 58.9 µM), for inactives: at the top dose activity change, negative = inhibition, actives largely listed as inhibitors; GCN5L2 HAT assay, ThioGlo1 CoA-SH fluorescence; AID 504327, 2011; Histone acetyltransferase KAT2A (Homo sapiens), Q92830
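GCN5L2 (20 nM) in 50mM HEPES pH 7.5, 0.1mM EDTA, 0.01% Tween-20 preincubated 15 min with compounds at room temperature. Reaction started with H3(1-25) 75uM, acetyl-CoA 70uM, ThioGlo1 50uM; CoA-thiol fluorescence (Ex340/Em540) read at 0 and 20 min.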
PLK1 PBD block – qHTS for Inhibitors of PLK1-PDB (polo-like kinase 1 - polo-box domain): Primary Screen. Serine/threonine-protein kinase PLK1 (Homo sapiens), P53350. Plk1 PBD binding of FITC phosphopeptide, fluorescence polarization. Potency, µM, inactives show max response, negative = inhibition, hits mostly inhibitors. 360,000 tested, 2.8% active; also: series mostly up to about 57 µM; nearly all actives have a fitted effect of over 65% in size
Target sequence (P53350 whole entry, looked up, the tested form may be a part): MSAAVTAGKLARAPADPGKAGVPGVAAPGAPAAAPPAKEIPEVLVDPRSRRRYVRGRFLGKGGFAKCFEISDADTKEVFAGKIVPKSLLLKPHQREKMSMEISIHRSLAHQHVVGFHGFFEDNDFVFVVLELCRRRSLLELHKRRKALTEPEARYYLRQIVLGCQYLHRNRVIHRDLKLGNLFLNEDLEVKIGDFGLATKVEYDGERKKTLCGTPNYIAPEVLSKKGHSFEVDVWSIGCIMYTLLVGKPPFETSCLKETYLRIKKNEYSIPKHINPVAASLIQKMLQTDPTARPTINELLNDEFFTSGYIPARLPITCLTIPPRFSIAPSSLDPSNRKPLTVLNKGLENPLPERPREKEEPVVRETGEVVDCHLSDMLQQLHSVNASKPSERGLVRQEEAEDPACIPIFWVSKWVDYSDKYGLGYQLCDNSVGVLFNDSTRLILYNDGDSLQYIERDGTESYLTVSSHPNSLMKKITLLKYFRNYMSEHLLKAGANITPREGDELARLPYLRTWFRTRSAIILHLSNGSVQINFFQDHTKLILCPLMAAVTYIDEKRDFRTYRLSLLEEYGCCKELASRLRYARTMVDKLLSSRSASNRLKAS
* = called active by the depositor; ? = inconclusive; nt = no result given; [ ] = dose if it differs, or a comment. This is a sample that favours compounds with a hit; in the whole collection about 18% have one here. Calls follow the shape of the dose curve; as a rule, active = well fitted curve in the direction sought with a large enough effect; inconclusive = small, poorly fitted or top-dose-only effect, or another doubt; inactive = no such curve, though single readings can be large; an effect the other way counts as inactive or inconclusive. % is scaled to controls: 0 for no effect and ±100 for the full control effect; potency is read from the fitted curve at half-maximal effect.

SMILES	TDP1 cell noCPT	DT40 TDP1 CPT	TDP1 block	VDR inh	GCN5L2 inh	PLK1 PBD block
CCCCN(CC)Cc1ccc(CNC(=S)Nc2ccc(C)cc2Cl)o1	18µM*	16µM*	2%	12%	-2%	-28%
COc1ccc(C(C)=O)cc1COC(=O)c1ccc(OCc2c(C)noc2C)cc1	-16%	-8%	2%	-3%	-5%	-11%
COc1ccc(NC(=O)c2cc3ccccc3o2)c(OC)c1	?	?	2%	22%	4%	nt
C=CCn1c(SCC(=O)NCCC2=CCCCC2)nc2ccc(Cl)cc2c1=O	?	23µM*	2%	?	-3%	11µM*
Cc1ccc2ncnc(Oc3ncccc3[N+](=O)[O-])c2c1	6.5µM*	5.8µM*	-4%	-8%	-4%	0%
N=C1/C(=C/c2coc3ccccc3c2=O)C(=O)N=C2SC(c3ccco3)=NN12	?	?	nt	?	-23%	?
O=S(=O)(c1ccccc1)N1c2cc(Cl)ccc2Oc2nc3ccccc3nc21	10µM*	?	2%	-21%	-10%	-9%
CCOC(=O)C1(C)CCCN(C(=O)c2cccs2)C1 (centres undefined)	9%	-12%	nt	nt	nt	-10%
CCOc1ccc(-c2nnc(-c3ccccc3)o2)cc1	?	-1%	-5%	5%	-19%	3%
COc1ccccc1NC(=O)CSC(N)=O	21µM*	?	7%	22µM*	-2%	-24%
O=C(O)c1ccc2c(c1)C(=O)N(CCc1c[nH]c3ccccc13)C2=O	-16%	-6%	nt	-8%	?	-11%
CC(=O)N1N=C(c2ccc(C(C)(C)C)cc2)OC1(C)C	10µM*	15µM*	nt	3%	-12%	-7%
CCN(CC)CCCNC(=O)CNC(=S)N(CCCN1CCOCC1)Cc1cccs1	-17%	-28%	-2%	-3%	1%	19µM*
CC(=O)Nc1ccc(C(=O)N/N=C/c2ccccc2OCc2ccccc2)cc1	21µM*	?	6%	12%	-7%	?
Cc1ccc(S(=O)(=O)N2C[C@H]3n4c(=O)ccc(=O)n4C[C@H](OC(=O)NCC4CCCCC4)[C@@]3(O)C2)cc1	3.7µM*	2.6µM*	nt	nt	nt	-4%
CNC(=O)COc1ccc(Cl)c2cccnc12	3%	21%	-4%	11%	-11%	-2%
Nc1c(C(=O)NC2CCCC2)c2nc3ccccc3nc2n1/N=C/c1ccco1	-28%	1%	3%	-7%	-3%	-4%
O=C(N=C1c2ccccc2CN1c1ccccc1)c1cccc([N+](=O)[O-])c1	12µM*	-13%	3%	7%	-4%	-23%
O=C(Nc1ccccc1)NC1CCCc2ccccc21 (centres undefined)	18µM*	?	-4%	-14%	-9%	-9%
CCCC(=O)OCCNc1cc(SCc2ccco2)c2nonc2c1[N+](=O)[O-]	?	?	1%	?	-3%	?
CCOC(=O)C1=C(CC)Nc2ccccc2N=C1NC(=O)c1ccc(OC)c(S(=O)(=O)N2CCOCC2)c1	?	?	nt	2%	nt	-12%
CCCCOc1ccc(C)cc1CN(CCO)CCO	2%	-9%	1%	-2%	0%	-4%
COc1ccccc1/C=C/c1onc(C)c1S(=O)(=O)N1CCC(C(=O)N2CCC(C)CC2)CC1	16µM*	21µM*	7%	14%	2%	nt
Cc1ccc(-n2nc(C)c3c(C(=O)Nc4ccc(C)cc4Cl)cc(C)nc32)cc1	?	-24%	1%	0%	-22%	nt
CNc1ccc(C=C2C=Cc3ccccc32)cc1	-28%	2%	nt	6%	nt	-2%
SMILES	TDP1 cell noCPT	DT40 TDP1 CPT	TDP1 block	VDR inh	GCN5L2 inh	PLK1 PBD block
COC(=O)c1ccc(Cl)cc1NC(=O)N1CCCn2nc(C)cc21	-14%	-16%	4%	11%	22%	nt
Cn1nc(C(=O)Nc2cccc(S(=O)(=O)N3CCOCC3)c2)c2ccccc2c1=O	-2%	-30%	0%	-4%	1%	-3%
Cc1ccccc1Nc1c(-c2ccncc2)nc2ccc(Br)cn12	18µM*	23µM*	0%	-5%	-3%	-6%
CCCCN(C(=O)c1oc2ccc(OCC)cc2c1C)c1c(N)n(CCCC)c(=O)[nH]c1=O	?	-13%	0%[0.505 µM]	-14%	0%	-6%
Cc1ccc(S(=O)(=O)N2[C@@H](c3cccc(Cl)c3)C(C(=O)O)=CC[C@H]2c2ccc3c(c2)OCO3)cc1	-16%	-8%	4%	?	-5%	-8%
COc1ccc(OC)c(-c2cc(C(=O)Nc3c(C)nn(Cc4ccccc4Cl)c3C)no2)c1	23µM*	15µM*	4%	9%	-18%	-3%
Fc1ccc(-c2ccnc3nc(N4CCOCC4)nn23)cc1	-3%	-15%	4%	-11%	-26%	-3%
CCC(c1nnnn1-c1ccc2c(c1)OCCO2)N1CCN(CC)CC1 (centres undefined)	-22%	8%	nt	nt	nt	4%
COc1ccc(C)c(-n2c(=O)n(Cc3ccccc3)c(=O)c3[nH]cnc32)c1	-19%	-10%	8%	-11%	-11%	1%
Cc1ccc(Cn2c(SCc3ccc(C(=O)NCCc4ccccc4)cc3)nc3ccncc32)cc1	12µM*	15µM*	5%	-1%	-5%	nt
COc1ccc(NC(=O)Cn2c(=O)n(CC(=O)NCCc3ccccc3)c(=O)c3ccccc32)cc1	-19%	-17%	-5%	-11%	-9%	nt
CCCCc1nc(NCCNC(=O)c2ccccc2)c(C#N)c2c1CSC(C)(C)C2	13µM*	23µM*	6%	-7%	-8%	-11%
Clc1ccc(OCc2nn3c(C4CCCCC4)nnc3s2)cc1	21µM*	21µM*	5%	?	-8%	21µM*
